Assay in all cases: DAPPL (digital affinity profiling via proximity ligation, sequencing); 10 mM Tris-HCl pH 7.5, 50 mM NaCl, 1 mM DTT, 4% glycerol, room temperature, 30 min; GST-TFs on glutathione beads, 16-mer random dsDNA library, 0.1% formaldehyde crosslink after washing; high values mean tight binding
Conditions in all cases: protein: recombinant; tags: N-terminal GST; dsDNA, one strand shown

Test [1] has as its target T1, FLI1 (Homo sapiens, UniProt Q01543 1-452).
T1 sequence: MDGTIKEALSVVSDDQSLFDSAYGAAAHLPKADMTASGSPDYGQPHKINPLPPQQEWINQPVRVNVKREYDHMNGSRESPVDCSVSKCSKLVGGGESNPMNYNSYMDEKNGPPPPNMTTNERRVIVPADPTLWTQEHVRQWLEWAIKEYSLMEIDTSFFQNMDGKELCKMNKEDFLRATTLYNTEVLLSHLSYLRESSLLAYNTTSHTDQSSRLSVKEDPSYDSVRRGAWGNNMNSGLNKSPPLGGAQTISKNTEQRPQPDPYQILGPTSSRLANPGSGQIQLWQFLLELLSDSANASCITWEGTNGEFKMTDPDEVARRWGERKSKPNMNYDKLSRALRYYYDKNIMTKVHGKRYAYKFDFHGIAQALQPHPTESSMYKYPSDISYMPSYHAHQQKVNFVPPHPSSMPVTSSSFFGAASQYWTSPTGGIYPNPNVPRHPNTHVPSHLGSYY
The essentials: (§1)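 Binding signal is defined as a hexamer's read frequency for one factor over its frequency for the tag-only sample. To obtain reads, GST-fused human transcription factors were expressed in yeast, captured on glutathione beads, barcoded with DNA and pooled with that sample. Pools met 200 nmole of a 16-mer random double-stranded DNA library in Tris/NaCl/DTT/glycerol buffer for 30 min at room temperature before washing, 0.1% formaldehyde crosslinking, proximity ligation (BsaI/T4 ligase, 1 h, 37 °C), PCR and Illumina NextSeq500 sequencing.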

Test [2] addresses T2, ELK1 (Homo sapiens, UniProt P19419 1-428).
T2 sequence: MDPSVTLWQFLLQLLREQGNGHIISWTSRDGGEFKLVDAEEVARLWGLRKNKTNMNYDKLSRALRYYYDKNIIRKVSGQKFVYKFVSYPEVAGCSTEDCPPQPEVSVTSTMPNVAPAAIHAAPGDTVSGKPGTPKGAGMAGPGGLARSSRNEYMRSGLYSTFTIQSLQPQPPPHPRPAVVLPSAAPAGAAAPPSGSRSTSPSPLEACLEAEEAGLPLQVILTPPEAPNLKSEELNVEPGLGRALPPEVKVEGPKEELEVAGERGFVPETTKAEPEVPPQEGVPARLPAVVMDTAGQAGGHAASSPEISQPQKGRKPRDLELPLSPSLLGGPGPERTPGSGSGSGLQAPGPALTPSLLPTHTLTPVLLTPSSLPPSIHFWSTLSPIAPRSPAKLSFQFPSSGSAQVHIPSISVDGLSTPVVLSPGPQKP
The essentials: as §1

Test [3] has as its target T3, GABPA (Homo sapiens, UniProt Q06546 1-454).
T3 sequence: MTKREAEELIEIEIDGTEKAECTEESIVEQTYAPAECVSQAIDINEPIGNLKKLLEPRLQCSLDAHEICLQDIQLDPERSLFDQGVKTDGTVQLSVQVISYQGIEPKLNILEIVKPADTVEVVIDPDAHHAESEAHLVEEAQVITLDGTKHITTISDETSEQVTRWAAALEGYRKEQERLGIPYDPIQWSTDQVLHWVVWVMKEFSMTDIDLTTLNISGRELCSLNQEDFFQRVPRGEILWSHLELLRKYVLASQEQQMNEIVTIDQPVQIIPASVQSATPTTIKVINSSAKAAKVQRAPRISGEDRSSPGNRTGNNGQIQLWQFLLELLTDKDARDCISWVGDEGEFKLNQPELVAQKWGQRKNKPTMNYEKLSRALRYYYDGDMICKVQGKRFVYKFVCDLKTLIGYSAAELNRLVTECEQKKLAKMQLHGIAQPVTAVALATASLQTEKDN
The procedure, abridged: as §1

The target of test [4] is T4, ERG (Homo sapiens, UniProt P11308 1-479).
T4 sequence: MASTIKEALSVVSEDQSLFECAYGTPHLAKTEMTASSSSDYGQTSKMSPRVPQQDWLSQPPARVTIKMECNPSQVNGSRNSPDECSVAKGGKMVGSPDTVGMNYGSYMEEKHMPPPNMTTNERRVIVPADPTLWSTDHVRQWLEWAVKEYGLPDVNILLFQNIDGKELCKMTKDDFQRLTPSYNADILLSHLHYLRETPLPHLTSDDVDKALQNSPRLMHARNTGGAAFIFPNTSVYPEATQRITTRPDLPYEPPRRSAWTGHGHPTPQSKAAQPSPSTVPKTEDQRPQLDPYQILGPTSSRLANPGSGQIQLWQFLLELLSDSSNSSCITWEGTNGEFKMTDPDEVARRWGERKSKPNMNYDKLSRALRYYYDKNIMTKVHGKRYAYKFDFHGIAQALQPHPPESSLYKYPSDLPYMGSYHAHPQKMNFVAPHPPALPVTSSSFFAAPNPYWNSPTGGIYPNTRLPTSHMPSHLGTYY
The procedure, abridged:
as §1

In test [5] the target is ELF1 (Homo sapiens, UniProt P32519 1-619). The procedure, abridged: as §1
For test [6], the target named is T5, EHF (Homo sapiens, UniProt Q9NZC4 1-300).
T5 sequence: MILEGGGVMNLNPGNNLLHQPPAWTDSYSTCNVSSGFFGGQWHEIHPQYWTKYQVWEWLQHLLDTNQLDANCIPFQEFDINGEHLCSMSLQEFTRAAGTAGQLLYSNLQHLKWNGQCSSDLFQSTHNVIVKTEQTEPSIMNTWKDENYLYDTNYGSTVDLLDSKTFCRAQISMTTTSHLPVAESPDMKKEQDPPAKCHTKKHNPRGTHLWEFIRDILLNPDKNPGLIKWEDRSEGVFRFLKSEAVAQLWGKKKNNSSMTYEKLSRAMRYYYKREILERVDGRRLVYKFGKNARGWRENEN
The procedure, abridged: as §1

Test [7] deals with SPI1 (Homo sapiens, UniProt P17947 1-270). The procedure, abridged: as §1
Test [8] concerns the target SPIB (Homo sapiens, UniProt Q01892 1-262). The essentials: as §1
For test [9], the target named is T6, ELK3 (Homo sapiens, UniProt P41970 1-407).
T6 sequence: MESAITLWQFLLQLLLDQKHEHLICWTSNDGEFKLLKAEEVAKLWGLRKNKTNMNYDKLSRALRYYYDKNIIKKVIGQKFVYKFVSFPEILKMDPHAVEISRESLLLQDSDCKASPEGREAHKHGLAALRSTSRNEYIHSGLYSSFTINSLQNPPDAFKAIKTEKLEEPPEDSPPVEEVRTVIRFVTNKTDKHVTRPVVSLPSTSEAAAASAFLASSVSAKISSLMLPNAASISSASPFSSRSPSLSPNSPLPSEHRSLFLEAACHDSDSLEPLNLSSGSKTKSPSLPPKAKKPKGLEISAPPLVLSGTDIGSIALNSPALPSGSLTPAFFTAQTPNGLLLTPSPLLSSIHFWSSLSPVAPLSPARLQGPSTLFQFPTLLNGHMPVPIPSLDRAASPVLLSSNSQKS
The procedure, abridged:
as §1

Test [10] concerns the target T7, FEV (Homo sapiens, UniProt Q99581 1-238).
T7 sequence: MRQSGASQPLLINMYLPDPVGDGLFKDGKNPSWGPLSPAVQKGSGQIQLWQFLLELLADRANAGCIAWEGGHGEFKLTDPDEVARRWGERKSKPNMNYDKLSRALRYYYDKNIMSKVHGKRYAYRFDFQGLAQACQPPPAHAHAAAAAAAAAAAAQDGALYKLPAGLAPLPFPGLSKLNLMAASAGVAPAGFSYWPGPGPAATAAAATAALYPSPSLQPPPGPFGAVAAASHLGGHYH
The procedure, abridged:
as §1

For test [11], the target named is ETV5 (Homo sapiens, UniProt P41161 1-510). The essentials: as §1
Test [12] has as its target T8, SPIC (Homo sapiens, UniProt Q8N5J4 1-248).
T8 sequence: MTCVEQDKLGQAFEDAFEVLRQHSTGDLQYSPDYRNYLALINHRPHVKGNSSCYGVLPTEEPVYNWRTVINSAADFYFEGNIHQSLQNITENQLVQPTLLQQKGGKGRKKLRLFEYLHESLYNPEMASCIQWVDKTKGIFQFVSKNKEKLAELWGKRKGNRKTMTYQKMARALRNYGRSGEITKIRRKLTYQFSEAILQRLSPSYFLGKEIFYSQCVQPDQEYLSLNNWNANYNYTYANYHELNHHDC
The procedure, abridged:
as §1

Test [13] addresses ELF4 (Homo sapiens, UniProt Q99607 1-663). The procedure, abridged:
as §1

Test [14] concerns the target T9, ELK4 (Homo sapiens, UniProt P28324-2 1-405).
T9 sequence: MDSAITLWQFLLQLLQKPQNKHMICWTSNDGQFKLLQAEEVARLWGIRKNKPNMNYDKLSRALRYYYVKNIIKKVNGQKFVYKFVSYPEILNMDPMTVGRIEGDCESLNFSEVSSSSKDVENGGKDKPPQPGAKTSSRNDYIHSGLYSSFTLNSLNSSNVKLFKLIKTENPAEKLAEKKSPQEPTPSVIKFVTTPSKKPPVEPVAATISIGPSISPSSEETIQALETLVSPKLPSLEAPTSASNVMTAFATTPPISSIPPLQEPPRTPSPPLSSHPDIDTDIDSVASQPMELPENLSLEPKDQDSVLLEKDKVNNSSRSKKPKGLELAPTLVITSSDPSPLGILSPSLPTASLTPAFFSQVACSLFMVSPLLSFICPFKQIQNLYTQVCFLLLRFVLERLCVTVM
The essentials: as §1

Test [15] deals with T10, ETV2 (Homo sapiens, UniProt O00321 1-342).
T10 sequence: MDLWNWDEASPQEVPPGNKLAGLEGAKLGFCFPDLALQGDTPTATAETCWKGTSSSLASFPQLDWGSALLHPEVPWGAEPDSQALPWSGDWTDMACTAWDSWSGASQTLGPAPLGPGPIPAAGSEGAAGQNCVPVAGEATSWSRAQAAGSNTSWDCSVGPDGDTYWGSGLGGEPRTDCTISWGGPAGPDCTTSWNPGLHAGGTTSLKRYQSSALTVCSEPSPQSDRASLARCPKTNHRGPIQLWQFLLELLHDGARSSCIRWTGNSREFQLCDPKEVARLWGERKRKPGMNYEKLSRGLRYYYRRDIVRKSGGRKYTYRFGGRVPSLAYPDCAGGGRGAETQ
The essentials: as §1

For test [16], the target named is T11, ELF3 (Homo sapiens, UniProt P78545 1-371).
T11 sequence: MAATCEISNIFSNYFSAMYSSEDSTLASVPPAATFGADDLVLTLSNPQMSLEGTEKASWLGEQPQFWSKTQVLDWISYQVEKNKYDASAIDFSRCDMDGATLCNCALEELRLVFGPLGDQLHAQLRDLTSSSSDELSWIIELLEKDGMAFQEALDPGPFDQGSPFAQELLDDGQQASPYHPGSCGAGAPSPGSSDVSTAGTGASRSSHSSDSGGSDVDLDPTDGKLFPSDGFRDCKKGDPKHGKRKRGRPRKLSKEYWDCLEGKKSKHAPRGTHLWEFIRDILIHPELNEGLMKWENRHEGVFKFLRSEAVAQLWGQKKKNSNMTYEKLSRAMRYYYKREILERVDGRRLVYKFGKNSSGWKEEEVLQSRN
The procedure, abridged: as §1

Test [17] concerns the target ETV1 (Homo sapiens, UniProt P50549 1-477). The procedure, abridged:
as §1

In article PMC7862700, “An all-to-all approach to the identification of sequence-specific readers for epigenetic DNA modifications on cytosine” one finds binding signal data, which are given here for two sequences.

SPIB, sequence (Q01892 whole entry): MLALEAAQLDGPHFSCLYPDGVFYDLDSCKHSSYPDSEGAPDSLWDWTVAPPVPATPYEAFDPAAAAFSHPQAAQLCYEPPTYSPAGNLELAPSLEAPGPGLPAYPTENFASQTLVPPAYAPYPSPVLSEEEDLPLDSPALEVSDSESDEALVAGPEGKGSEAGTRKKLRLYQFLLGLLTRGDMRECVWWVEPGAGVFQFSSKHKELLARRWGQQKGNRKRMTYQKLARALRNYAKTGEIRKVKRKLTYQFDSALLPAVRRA
ELF4, sequence (Q99607 whole entry): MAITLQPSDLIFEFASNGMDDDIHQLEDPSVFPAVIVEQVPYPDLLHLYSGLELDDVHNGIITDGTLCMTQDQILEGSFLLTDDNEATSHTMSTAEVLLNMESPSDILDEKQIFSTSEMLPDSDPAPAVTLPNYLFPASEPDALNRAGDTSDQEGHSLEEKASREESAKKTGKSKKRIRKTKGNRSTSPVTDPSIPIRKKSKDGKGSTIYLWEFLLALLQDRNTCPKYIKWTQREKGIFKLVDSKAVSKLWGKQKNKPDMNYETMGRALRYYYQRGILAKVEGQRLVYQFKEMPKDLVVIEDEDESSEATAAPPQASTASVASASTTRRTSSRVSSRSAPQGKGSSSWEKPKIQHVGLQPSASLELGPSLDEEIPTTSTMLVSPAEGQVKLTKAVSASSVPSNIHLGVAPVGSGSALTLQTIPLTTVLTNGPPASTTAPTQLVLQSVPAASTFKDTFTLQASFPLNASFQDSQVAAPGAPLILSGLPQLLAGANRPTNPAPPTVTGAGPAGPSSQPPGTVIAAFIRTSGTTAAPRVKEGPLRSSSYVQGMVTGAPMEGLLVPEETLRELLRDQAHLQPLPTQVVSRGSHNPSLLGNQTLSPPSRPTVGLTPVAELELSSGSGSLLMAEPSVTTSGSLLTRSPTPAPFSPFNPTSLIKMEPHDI
ETV1, sequence (P50549 whole entry): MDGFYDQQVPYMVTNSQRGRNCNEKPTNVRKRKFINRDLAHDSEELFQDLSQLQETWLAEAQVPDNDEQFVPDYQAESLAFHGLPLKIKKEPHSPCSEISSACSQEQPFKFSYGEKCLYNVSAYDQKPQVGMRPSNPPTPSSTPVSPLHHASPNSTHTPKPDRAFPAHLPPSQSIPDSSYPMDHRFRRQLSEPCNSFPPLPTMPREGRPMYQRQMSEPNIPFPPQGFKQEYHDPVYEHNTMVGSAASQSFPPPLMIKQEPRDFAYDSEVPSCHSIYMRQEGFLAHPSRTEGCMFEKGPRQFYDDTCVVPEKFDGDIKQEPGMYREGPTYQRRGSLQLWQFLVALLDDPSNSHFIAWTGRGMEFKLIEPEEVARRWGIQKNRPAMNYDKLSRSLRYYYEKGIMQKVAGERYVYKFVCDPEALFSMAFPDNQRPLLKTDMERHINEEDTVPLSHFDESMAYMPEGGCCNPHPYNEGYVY
ETV5, sequence (P41161 whole entry): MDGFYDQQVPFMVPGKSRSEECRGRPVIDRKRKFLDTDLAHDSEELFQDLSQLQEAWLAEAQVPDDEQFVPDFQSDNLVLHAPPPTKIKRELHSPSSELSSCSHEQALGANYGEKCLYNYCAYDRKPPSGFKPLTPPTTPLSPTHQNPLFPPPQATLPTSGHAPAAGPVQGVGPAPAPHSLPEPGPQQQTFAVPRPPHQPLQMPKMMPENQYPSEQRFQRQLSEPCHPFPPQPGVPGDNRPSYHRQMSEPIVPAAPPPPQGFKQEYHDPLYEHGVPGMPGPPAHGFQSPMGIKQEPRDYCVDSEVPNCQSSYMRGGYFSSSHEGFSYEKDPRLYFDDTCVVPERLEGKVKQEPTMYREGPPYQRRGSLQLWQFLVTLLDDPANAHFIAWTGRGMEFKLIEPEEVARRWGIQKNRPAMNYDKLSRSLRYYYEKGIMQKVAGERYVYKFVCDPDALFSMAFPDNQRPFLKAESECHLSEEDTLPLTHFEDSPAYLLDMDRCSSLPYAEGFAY
ELF1, sequence (P32519 whole entry): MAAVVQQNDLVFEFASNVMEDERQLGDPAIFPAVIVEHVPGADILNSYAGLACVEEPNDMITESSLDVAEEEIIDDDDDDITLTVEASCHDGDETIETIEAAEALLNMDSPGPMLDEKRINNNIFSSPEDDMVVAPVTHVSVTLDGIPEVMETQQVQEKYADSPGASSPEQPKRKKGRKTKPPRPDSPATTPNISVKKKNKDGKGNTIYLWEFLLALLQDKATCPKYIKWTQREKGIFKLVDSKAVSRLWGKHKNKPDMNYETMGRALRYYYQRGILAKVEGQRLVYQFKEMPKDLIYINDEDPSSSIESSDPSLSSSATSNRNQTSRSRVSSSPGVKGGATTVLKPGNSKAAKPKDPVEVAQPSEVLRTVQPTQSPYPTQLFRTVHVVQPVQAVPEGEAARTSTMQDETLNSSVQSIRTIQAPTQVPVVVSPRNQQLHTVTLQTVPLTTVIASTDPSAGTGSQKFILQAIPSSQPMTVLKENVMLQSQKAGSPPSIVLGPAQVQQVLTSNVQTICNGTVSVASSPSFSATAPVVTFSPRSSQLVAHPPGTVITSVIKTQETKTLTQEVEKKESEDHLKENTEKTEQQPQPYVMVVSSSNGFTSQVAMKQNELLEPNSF

As for ACATTG, the binding signal is 1.24 fold enrichment (6-mer frequency, TF over GST control) in [1]; 1.11 fold enrichment (6-mer frequency, TF over GST control) in [2]; 1.17 fold enrichment (6-mer frequency, TF over GST control) in [3]; 1.07 fold enrichment (6-mer frequency, TF over GST control) in test [4]; 1.13 fold enrichment (6-mer frequency, TF over GST control) in test [5]; 1.17 fold enrichment (6-mer frequency, TF over GST control) in test [6]. In addition, the binding signal is 1.04 fold enrichment (6-mer frequency, TF over GST control) in [7]; 1.16 fold enrichment (6-mer frequency, TF over GST control) in [8]; 1.11 fold enrichment (6-mer frequency, TF over GST control) in test [9]; 1.12 fold enrichment (6-mer frequency, TF over GST control) in [10]; 1.09 fold enrichment (6-mer frequency, TF over GST control) in [11]; 1.18 fold enrichment (6-mer frequency, TF over GST control) in [12]. The binding signal in test [13] is 1.12 fold enrichment (6-mer frequency, TF over GST control); in [14] it was 1.19 fold enrichment (6-mer frequency, TF over GST control); in test [15], 1.09 fold enrichment (6-mer frequency, TF over GST control); in test [16], 1.25 fold enrichment (6-mer frequency, TF over GST control); in test [17], 1.19 fold enrichment (6-mer frequency, TF over GST control).
Take CACCCC: the binding signal in [1] is 1.2 fold enrichment (6-mer frequency, TF over GST control); in test [2], 1.3 fold enrichment (6-mer frequency, TF over GST control); in test [3] it was 1.35 fold enrichment (6-mer frequency, TF over GST control); in [4] it was 1.22 fold enrichment (6-mer frequency, TF over GST control); in test [5] it was 1.28 fold enrichment (6-mer frequency, TF over GST control); in test [6], 1.19 fold enrichment (6-mer frequency, TF over GST control). For the same sequence, the binding signal in test [7] is 1.24 fold enrichment (6-mer frequency, TF over GST control); in test [8], 1.32 fold enrichment (6-mer frequency, TF over GST control); in [9], 1.31 fold enrichment (6-mer frequency, TF over GST control); in [10] it was 1.22 fold enrichment (6-mer frequency, TF over GST control); in test [11], 1.18 fold enrichment (6-mer frequency, TF over GST control); in [12] it was 1.41 fold enrichment (6-mer frequency, TF over GST control). For the same sequence, the binding signal in test [13] is 1.18 fold enrichment (6-mer frequency, TF over GST control); in test [14], 1.47 fold enrichment (6-mer frequency, TF over GST control); in test [15], 1.13 fold enrichment (6-mer frequency, TF over GST control); in [16] it was 1.11 fold enrichment (6-mer frequency, TF over GST control); in test [17] it was 1.28 fold enrichment (6-mer frequency, TF over GST control).
